# Records with an inconclusive call do not appear. A call without a number means that no potency is given here. Active and inactive are the calls of the source. Calls come from the whole dose curve; as a rule, active = well fitted inhibition curve with a large enough effect; inconclusive = small, poorly fitted or top-dose-only effect; inactive = flat fitted curve, though single readings scatter.
# Target: Phospholipid hydroperoxide glutathione peroxidase GPX4 (Homo sapiens) (UniProt P36969)
# Assay: Primary qHTS Assay for Inhibitors of Recombinant Selenoprotein Glutathione Peroxidase 4 (GPX4) (AID 1845192); note: nearly all actives have a fitted effect of over 65% in size
# Conditions: recombinant GPX4, GR-coupled NADPH fluorescence, 15 min; series mostly up to 27.8 µM
# From the text: Assay Provider: Elias S.J. Arner MD PhD.
# Department of Medical Biochemistry and Biophysics
# Karolinska Institutet, Solna, Stockholm, Sweden
# Selenoprotein glutathione peroxidases (GPX), like the ubiquitously expressed GPX1 and the ferroptosis modulator GPX4, enact their antioxidant activities by reducing hydroperoxides using glutathione. […] GPX1 and GPX4 inhibitors have thus shown promise as anti-cancer agents. Existing inhibitors are often promiscuous, or modulate GPX activity only indirectly, so novel direct inhibitors identified through screening against GPX1 and GPX4 could be valuable. Here, we developed optimized glutathione reductase (GR)-coupled GPX assays for the biochemical high-throughput screen (HTS) of almost 12,000 compounds with known mechanisms of action. Initial hits were triaged using a GR counter-screen, assessed for isoform specificity using a separate GPX2 assay, and were assessed for general selenocysteine-targeting activity using a thioredoxin reductase (TXNRD1) assay. With this suite of assays, we identified novel GPX1/GPX2- and GPX4-specific inhibitors and can here present a validated pipeline for future discovery research for selenoprotein-targeting agents.
# SEQUENCE No. (e.g., 1, 2, 3, etc.); […] (e.g., Cells, Incubation, Reagent, etc.); VALUE; DESCRIPTION.
# 1; Reagent 1; 3 uL; 333.33 nM GPx4 enzyme or no enzyme control in 1536-well, black, solid Greiner assay plate.
# 2; Compound; 25 nL; Kalypsis pin tool (Wako USA) equipped with a 1536-well pin head.
# 3; Incubation; 30 min; room temperature.
# 4; Reagent 2; 1 uL; 500 nM GR, 5 mM GSH, 2.5 mM NADPH solution
# 5; Reagent 3; 1 uL; 2.5 mM CHP in 50% EtOH.
# 6; Detection; Fluorescence; ViewLux microplate reader, excitation 340 nm and emission 450 nm.
# 7; Incubation; 15 min; room temperature.
# 8; Detection; Fluorescence; ViewLux microplate reader, excitation 340 nm and emission 450 nm.
# NOTES (numbers refer to Sequence numbers above)
# 1. 3 µL of 333.33 nM GPX4 and 0.016% BSA in assay buffer (50 mM Tris-HCl, 2 mM EDTA (pH 7.5), 150 mM NaCl) was added to columns 3-48 of 1536-well plates using a BioRAPTR Flying Reagent Dispenser (Let's Go Robotics (LGR), Carlsbad, CA). A no-enzyme control (0.01% BSA in TES assay buffer) was added to columns 1-2.
# 2. 25 nL, library and DMSO controls were added to each well with a pin tool (Kalypsys).
# 3. The assay plates were incubated for 30 minutes at room temperature.
# 4. 1 µL of master mix (500 nM glutathione reductase (GR), 5 mM reduced glutathione (GSH), 2.5 mM NADPH in assay buffer) was added.
# 5. 1 µL of cumene hydroperoxide (CHP) ([2.5 mM] in 50% EtOH) was then added within 5 minutes to initiate the reaction. Final concentrations were: 200 nM GPX4, 1 mM GSH, 0.5 mM CHP, 0.5 mM NADPH, 100 nM GR, 0.01% BSA.
# 6. Initial fluorescence readout (t=0) at 340/450 nm was measured using a ViewLux multimodal detector (PerkinElmer, Waltham, MA).
# 8. Endpoint fluorescence readout (t=15) at 340/450 nm was measured 15 min after room temperature incubation.
# Chain of Phospholipid hydroperoxide glutathione peroxidase GPX4 (Homo sapiens) (P36969 whole entry, looked up): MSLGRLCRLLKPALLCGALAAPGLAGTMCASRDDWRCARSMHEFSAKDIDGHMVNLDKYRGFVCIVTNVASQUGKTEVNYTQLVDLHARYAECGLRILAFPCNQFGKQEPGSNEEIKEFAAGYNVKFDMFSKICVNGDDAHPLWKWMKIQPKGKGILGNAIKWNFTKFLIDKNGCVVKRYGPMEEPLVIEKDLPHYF
row,Compound,Potency
1,C/C=C(\C)C(=O)OC1CC2C(CC=C3CC(OC4CC(OC)C(OC5CC(OC)C(OC6CC(OC)C(OC7CC(OC)C(OC8CC(OC)C(OC9OC(CO)C(O)C(O)C9O)C(C)O8)C(C)O7)C(C)O6)C(C)O5)C(C)O4)CCC32C)C2(O)CCC(C(C)=O)C12C (stereo not given),inactive
2,C[C@@]12CC3(S(=O)(=O)O)OC(O1)[C@]1(COC(=O)c4ccccc4)[C@H]3C[C@]21O[C@@H]1O[C@H](CO)[C@@H](O)[C@H](O)[C@H]1O,inactive
3,C=CC(C)(O)CC/C=C(\C)C1CC=C(C)C(=O)O1 (stereo not given),inactive
4,CC1OC(OC2C(OC3C(O[C@H]4CC[C@@]5(C)C(CC[C@]6(C)C5CC=C5C7CC(C)(C)CC(O)[C@]7(C)CC[C@]56C)C4(C)C)OC(C(=O)O)C(O)C3O)OCC(O)C2O)C(O)C(O)C1O (stereo not given in full),inactive
5,Cc1cn2cc(CC(=O)N3CCC4(CC3)CN(Cc3ccc(-n5nccn5)cc3Cl)C4)nc2s1,inactive
6,COc1ccnc2[nH]cc(C(=O)C(=O)N3CCN(C(=O)c4ccccc4)CC3C)c12 (stereo not given),inactive
7,COc1cc(CCCO)ccc1O[C@@H]1O[C@H](CO)[C@@H](O)[C@H](O)[C@H]1O,inactive
8,CC(C)=CCc1cc(O[C@@H]2O[C@H](CO[C@@H]3OC[C@](O)(CO)[C@H]3O)[C@@H](O)[C@H](O)[C@H]2O)ccc1O,inactive
9,CC(=O)N[C@H]1[C@H](O[C@H]2CC[C@]3(C)C4CC=C5[C@@H]6CC(C)(C)CC[C@]6(C(=O)O)[C@H](O)C[C@@]5(C)[C@]4(C)CC[C@H]3C2(C)C)O[C@H](CO)[C@@H](O)[C@@H]1O (stereo not given in full),inactive
10,CC1(C)CC[C@]2(C(=O)O)CC[C@]3(C)C(=CCC4[C@@]5(C)CC[C@H](O[C@@H]6O[C@H](C(=O)O)[C@@H](O)[C@H](O)[C@H]6O)C(C)(C)C5CC[C@]43C)C2C1 (stereo not given in full),inactive
11,O=C(/C=C/c1ccc(O)cc1)OC[C@H]1O[C@H](O[C@@]2(CO)O[C@@H](CO)[C@H](O)[C@H]2O)[C@H](O)[C@@H](O)[C@@H]1O,inactive
12,Cc1oc2nc3c(c(NC(=O)CN4CCCC4=O)c2c1C)CCCC3,inactive
13,CC(C)c1c(NC(=O)Nc2ccc(Cl)cc2)c(=O)n(-c2ccccc2)n1C,inactive
14,O=C(/C=C/c1ccc(O)c(O)c1)O[C@H]1[C@@H]2C=CO[C@@H](O[C@@H]3O[C@H](CO)[C@@H](O)[C@H](O)[C@H]3O)[C@@H]2[C@@]2(CO)O[C@@H]12,inactive
15,C/C(=C\CCC(C)CCO)C(=O)OC[C@H]1O[C@@H](O[C@@H]2OC=C(C(=O)O)[C@H]3CC[C@](C)(O)[C@@H]23)C(O)[C@@H](O)C1O (stereo not given in full),inactive
16,CC(CCO)CCC1C2(C)CCCC(C)(C)C2CC[C@@]1(C)O (stereo not given in full),inactive
17,CC1(C)O[C@H]2CC(=O)OC[C@@]23C1=C(O)C(=O)[C@]1(C)C3CC[C@@]2(C)[C@H](c3ccoc3)OC(=O)[C@H]3O[C@]321 (stereo not given in full),inactive
18,C=C1CC/C=C(/C(=O)O)CCC2C1CC2(C)C (stereo not given),inactive
19,CC(C)NC(=O)c1ccc(C#Cc2ccncc2)cn1,inactive
20,CC1=CC(=O)[C@]2(O[C@@H]3O[C@@H](C)[C@H](O)[C@@H](O)[C@H]3O)C=CO[C@@H](O[C@@H]3O[C@H](CO)[C@@H](O)[C@H](O)[C@H]3O)[C@H]12,inactive

row,Compound,Potency
1,N#CC1C(=O)N=C(c2cc(Cl)ccc2O)C=C1c1cc(OCc2ccccc2)cc(OCc2ccccc2)c1 (stereo not given),inactive
2,CC1CCC2C(C)(C)C(O)C(O)CC2(C)C12Cc1c(O)cc(CO)c(C=O)c1O2 (stereo not given),inactive
3,CC(CNS(=O)(=O)C(C)C)c1ccc(-c2ccc(C#N)cc2)cc1 (stereo not given),inactive
4,COc1cc2c(cc1O)CC(O)(CO)C(CO)C2c1ccc(OC2OC(CO)C(O)C(O)C2O)c(OC)c1 (stereo not given),inactive
5,C[C@@H]1O[C@@H](OC2C(CO)OC(OCC3OC(OC(=O)[C@]45CCC(C)(C)CC4C4=CCC6[C@@]7(C)CC[C@@H](O)[C@](C)(C(=O)O)C7CC[C@@]6(C)[C@]4(C)CC5)C(O)C(O)C3O)C(O)C2O)[C@H](O)[C@H](O)[C@H]1O (stereo not given in full),inactive
6,C=C1C(O)CCC2(C)CC3(OC)OC(=O)C(C)=C3CC12 (stereo not given),inactive
7,CC(C)=CCc1c(O)cc2oc3cc(C)cc(O)c3c2c1C,inactive
8,CCC(C)/C=C(C)/C=C/C1=CC2=C(Cl)C(=O)C(C)(O)C(=O)C2(O)C(OC)O1 (stereo not given),inactive
9,CC(C)c1ccc2c(c1)CCC1[C@](C)(C(=O)O)CCC[C@]21C (stereo not given in full),inactive
10,CC1=CCC(O)C2(C)CCC3C(C)C(=O)OC3C12 (stereo not given),inactive
11,C/C=C(\C)C(=O)OCC1OC(OCC2OC(OC3(CO)OC(CO)C(O)C3O)C(O)C(O)C2O)C(O)C(O)C1O (stereo not given),inactive
12,COc1ccc([C@H]2OC[C@H]3[C@@H]2CO[C@@H]3c2ccc(O[C@@H]3O[C@H](CO)C(O)[C@H](O)[C@H]3O)c(OC)c2)cc1OC (stereo not given in full),inactive
13,COc1cc(O)cc2c1C(=O)OC(C)C2 (stereo not given),inactive
14,CC1=CC(=O)CC(C)(C)C1CCC(C)O[C@@H]1O[C@H](CO)[C@@H](O)[C@H](O)[C@H]1O (stereo not given in full),inactive
15,CC[C@H]1OC(=O)[C@H](C)C(=O)[C@H](C)[C@@H](OC2O[C@H](C)C[C@H](N(C)C)[C@H]2O)[C@@H](C)C[C@@H](C)C(=O)/C=C/[C@]1(C)O (stereo not given in full),inactive
16,COc1ccc(S(=O)(=O)Nc2nc(-c3cccc([N+](=O)[O-])c3)cs2)cc1OC,inactive
17,CC(=O)OC1CC(=O)C2(C)C3CC4=C(OC(C)CC4=O)OC3(C)CCC2C1(C)C (stereo not given),inactive
18,C=C(C(=O)OC)[C@]12O[C@@](C)(CC[C@@]3(O)/C(=C\C)C(=O)O[C@]3(C)C[C@@H]1OC(=O)C(CO)CN1CCCC1C(=O)O)CC2=O (stereo not given in full),inactive
19,O=C(C1OC1/C=C/c1ccc2c(c1)OCO2)N1CCCCC1 (stereo not given),inactive
20,CC1=C(CO)CC(C(C)C2CCC3C4CC=C5CC(OC6OC(COC7OC(CO)C(O)C(O)C7O)C(O)C(O)C6O)CC(O)C5(C)C4CCC23C)OC1=O (stereo not given),inactive

# Source: PubChem BioAssay (NCATS)
